aSyn UTR act: Activators working through SNCA 5'UTR binding (MLPCN) | 7.1% of 300,000 active | alpha-synuclein 5'UTR reporter, activators screen | activity score, % (tested at 7.5 µM), hits read low | AID 1814; in the data active means activity score below about -60%
Active calls of the source: *. Not all results are given here.

SMILES	aSyn UTR act
COc1cc(/C=C2\SC(=S)N(Nc3ccccc3)C2=O)ccc1O	-145*
Cc1cc(N)n2ncc(-c3ccc(F)cc3)c2n1	-104*
COc1cc(/C=N/Nc2nc(N3CCCC3)nc(N3CCCC3)n2)ccc1OCc1ccccc1F	-72*
Cc1c(C(=O)Nc2nc3ccccc3[nH]2)oc2c(Cl)cccc12	-136*
c1ccc(CNc2ncnc3c2oc2ccccc23)nc1	-171*
C/C(N)=C(/C#N)C(=O)COC(=O)c1cc2c(s1)CCC(C)C2 (stereo not drawn)	-73*
C/C(=N\OC(=O)NC1CCCCC1)c1sc(-c2ccccc2)nc1C	-115*
CC(C)c1cc(C(F)(F)F)n2nc(C(=O)Nc3ccc4c(c3)OCO4)cc2n1	-83*
O=[N+]([O-])c1cccc(/C=C/c2ccccn2)c1	-141*
CCOc1ccccc1C(=O)N1CCN(c2cccc(Cl)c2)CC1	95
CCOC(=O)c1sc(-c2ccccc2)cc1N	-116*
O=[N+]([O-])c1cccc(-c2nnc(SCc3cccnc3)o2)c1	-62*
O=C(Nc1ccn(Cc2ccccc2F)n1)c1ccc(COc2ccc(Br)cc2)cc1	-68*
Cc1ccc(-c2cc(C(=O)N/N=C/c3c[nH]c4ccccc34)[nH]n2)cc1	78
Oc1ccc(-c2cccc(-c3ccc(O)cc3)n2)cc1	-68*
O=C(O)c1cccc(NC(=S)N/N=C/c2ccccc2OCc2ccc(Br)cc2)c1	-84*
COCc1nc(-c2ccc(-c3ccc(C)cc3)nc2OC)no1	-190*
COc1cccc(Oc2ccc(C(F)(F)F)cc2N)c1	-104*
Cc1ccc(O)c(N=NC2=C(O)CC(C)(C)CC2=O)c1	65
COc1c(O)cc2c(c1O)C(=O)CC(c1ccccc1)O2 (stereo not drawn)	-102*
Cc1ccc(NC(=O)Cn2nnc3ccccc32)cc1	-176*
Cc1ccc(NC2c3ncccc3C(=O)N2c2ccccc2C)cc1C (stereo not drawn)	-168*
O=C(O)CCC(=O)Nc1sc2c(c1C(=O)Nc1ccccc1)CCCCC2	-78*
NCCOc1ccc(C2CCCCC2)cc1	71
COc1ccc(N=Nc2n(C)c3ccccc3[n+]2C)cc1	103
SMILES	aSyn UTR act
CC(C)n1nnc(-c2ccc(OCc3ccccc3F)cc2)n1	-100*
CC(NC(=O)COC(=O)c1ccc2c(c1)S(=O)(=O)N=C1CCCCCN12)C12CC3CC(CC(C3)C1)C2 (stereo not drawn)	68
Cc1cc(N2CCOCC2)ccc1/C=C\[N+](=O)[O-]	-101*
COc1ccc(-n2cnc3cc(N)ccc32)cc1	-75*
COc1cc(/C=N/NC(=O)c2nnn(-c3nonc3N)c2C(C)C)ccc1OCc1ccccc1	-82*
O=C(CNCc1cccs1)Nc1ccc(N2CCCCCC2)cc1	-63*
O=[N+]([O-])c1nn(-c2ccc3c(c2)OCCO3)n(O)c1=NCCC1=CCCCC1	-139*
O=C(Nc1ccc(Cc2ccncc2)cc1)C1CCC(N2C(=O)C3C4C=CC(C5CC45)C3C2=O)CC1 (stereo not drawn)	-62*
O=C(Nc1ccc(Cl)cn1)c1ccccc1[N+](=O)[O-]	-77*
S=C(N/N=C/c1ccc(Br)cc1)N1CCCCC1	-195*
CCOC(=O)c1c(C)[nH]c(C(=O)OCC(=O)Nc2sccc2C(N)=O)c1C	-119*
CCOC(=O)CSC1=NC(=O)/C(=C/c2ccc(Br)cc2)S1	-62*
[O-][n+]1onc2c3cc(-c4ccccc4)nnc3ccc21	-100*
Cc1ccccc1-n1ncc2c(SCC(=O)NCc3cccs3)ncnc21	-114*
CCCc1cc2c(=O)c(-c3ccccn3)coc2cc1OC	-158*
S=C(N/N=C/c1ccc(Cl)cc1)N1CCOCC1	-69*
Cc1csc(NC(=O)c2ccc(C)o2)n1	-161*
O=C(NC1CC1)c1cc2cc3ccccc3nc2s1	-152*
COc1cc(C(=O)Nc2ccc(N(C)C)cc2)c([N+](=O)[O-])cc1OC	-75*
CCOc1cc2nc3c4ccccc4n(C)c3nc2cc1OCC	-62*
CC(=O)c1ccc(N/N=C(/C(N)=O)C2=NC(C)(C)Cc3ccccc32)cc1	56
Cc1ccc(N/C=C/C(=O)c2cccs2)cc1C	-180*
O=C(Nc1ccccc1)Nc1csc2ccccc12	-165*
CC(=O)c1sc(-c2ccccc2)cc1N	-63*
COc1ccc(-n2nc3cc(C)c(NC(=S)NC(=O)c4ccccc4C)cc3n2)cc1	-173*
SMILES	aSyn UTR act
CCn1c(SCC(=O)Nc2ccc(C(C)=O)cc2)nc2nc3c(cc2c1=O)COC(C)(C)C3	-83*
Cc1ccc2c(c1)c1cccc3c1n2CCN3CCC(N)=O	-172*
O=C(CSc1nc2cc(Cl)ccc2o1)Nc1ccc(N2CCOCC2)cc1	-133*
O=C(NC(=S)Nc1cccnc1Cl)c1ccc(F)cc1	-124*
Fc1cccc2sc(N3CCCC3)nc12	-79*
O=c1oc(-c2ccccc2)nc2sc3c(c12)CCCC3	-103*
CCN(CC(=O)c1c(N)n(C)c(=O)n(C)c1=O)c1cccc2ccccc12	-72*
O=C(Cn1c(/C=C/c2ccccc2)nc2ccccc21)Nc1ccc(F)cc1	-72*
C/C(=N\Nc1ccc([N+](=O)[O-])cc1)c1ccco1	-180*
COCCNC(=O)c1cc2oc3ccccc3c2n1C	-99*
Fc1ccccc1OCCSc1nnnn1-c1ccccc1	-83*
Cc1ccccc1N=Nc1ccc(O)c2ncccc12	54
COc1ccc(-c2noc(-c3cccs3)n2)cc1OC	-174*
COc1ccc2nc(Nc3nc(C)c(C(C)=O)s3)sc2c1	-186*
C#CCn1cc(/C=N/Nc2nc3ccccc3[nH]2)c2ccccc21	-383*
C/C(=N/NC(=O)c1cccs1)c1cccs1	-82*
C/C(=C\C(=S)Nc1ccccc1)Nc1cccc2ccccc12	-104*
O=C(NCc1ccco1)c1noc2c1CCCCC2	-77*
O=[N+]([O-])c1ccccc1-c1nc(-c2ccc(Br)o2)no1	-266*
O=C(c1cc(-c2cccc(Cl)c2)on1)N1CCOCC1	-171*
Nc1ccccc1SCC(=O)Nc1ccc2c(c1)OCCO2	-89*
COc1cc2c(c(OC)c1OC)-c1ccc(OC)c(=O)cc1C(NC(C)=O)CC2 (stereo not drawn)	75
COc1ccc(C)cc1NC(=O)CCc1c(C)nn(-c2ccc(N3CCCCC3)nn2)c1C	-95*
Cc1ccc(-c2nc3ccc(NS(=O)(=O)c4ccccc4)cc3[nH]2)o1	-174*
O=C(c1cc(COc2c(F)cccc2F)on1)N1CCCCCC1	-99*
SMILES	aSyn UTR act
COc1ccc(-c2nn(-c3ccccc3)cc2C#N)cc1	-126*
Oc1ccc(Nc2nc3ccccc3nc2Nc2ccc(O)cc2)cc1	108
O=C(Nc1cccc(F)c1)Nc1ccc2c(c1)CCC2	-160*
CC(=O)Nc1ccc(S(=O)(=O)NC2=C(N3CCN(C)CC3)C(=O)c3ccccc3C2=O)cc1	71
COc1ccc(/C=N\Nc2ccccn2)c(OC)c1	-155*
Cc1ccc(NC(=O)c2cc(-c3ccccc3O)n[nH]2)cc1Cl	-110*
COc1ccc(-c2nn(-c3ccccc3)cc2CO)cc1	-86*

Screening results from PubChem BioAssay.
